PubChem BioAssay AID504832 (National Center for Advancing Translational Sciences (NCATS), 2011)
Hit rate of the full screen: of about 310,000 compounds, about 18,000 (5.8%) were called active. Inconclusive results (about 22%) are left out. The sample holds actives, similar compounds and a random draw of the others, so the mix is not that of the screen. The call rests on the fitted dose curve; in most records, active means well fitted inhibition curve with a large enough effect; inconclusive means small, poorly fitted or top-dose-only effect, or another doubt; inactive means no such curve, though single readings can be large or run the other way.

Experiment: Primary qHTS for delayed death inhibitors of the malarial parasite plastid, 48 hour incubation
Conditions: P. falciparum luciferase growth in erythrocytes; series mostly up to 28.7 µM; activity change, negative = inhibition: at the top concentration
Summary of the method: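 Compounds are pin-transferred into medium, infected erythrocytes (2% hematocrit, 0.1% parasitemia final) are added, and plates sit one parasite generation at 37 C in 5% CO2. Detection reagent is then added and luminescence measured.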
On the % scale 0 is the no-effect control and ±100 the full control effect; potency means the concentration at half of the fitted maximal effect.

| SMILES | activity change, negative = inhibition | Potency |
| --- | --- | --- |
| Cc1ccc(NC(=O)[C@H](Cc2ccccc2)NC(=O)C2CCNCC2)cc1 | 17.4% (inactive) | – |
| COCCNC(=O)c1ccc(-n2c(SCc3cccnc3)nc3ccccc3c2=O)cc1 | 11.7% (inactive) | – |
| CCCCC(=O)Nc1c2c(nn1-c1ccc([N+](=O)[O-])cc1)CS(=O)(=O)C2 | 11.6% (inactive) | – |
| CC(C)(C)c1cc(NC(=O)NN2CCOCC2)nn1-c1c(Cl)cc(Cl)cc1Cl | – | 10.4 µM (active) |
| CCCCN(C(=O)CCNC(=O)NC12CC3CC(CC(C3)C1)C2)c1c(N)n(CCCC)c(=O)[nH]c1=O | – | 13.1 µM (active) |
| O=C(c1ccc(Cn2cc([N+](=O)[O-])cn2)o1)N1CCCC1 | 11.5% (inactive) | – |
| CC1CCN(C(=O)CCNC(=O)c2ccccc2)CC1 | 78.1% (inactive) | – |
| Cc1ccc(/C=N/NC(=O)C2=NNC(c3ccccc3)(c3ccccc3)C2)c(O)c1 | – | 4.15 µM (active) |
| CN=C1S/C(=C\c2c(OC)cc(OC)cc2OC)C(=O)N1C | 4.88% (inactive) | – |
| O=C(CN(Cc1ccc(Br)cc1)S(=O)(=O)c1ccccc1)NCc1ccncc1 | -5.45% (inactive) | – |
| O=C(Nc1ccc2c(c1)OCO2)C1CC1(Cl)Cl (centres undefined) | 34.4% (inactive) | – |
| c1ccc(-c2cn3cccnc3n2)cc1 | 46% (inactive) | – |
| O=[N+]([O-])c1cc([N+](=O)[O-])c2cccnc2c1O | -13.4% (inactive) | – |
| COC(=O)C1=C(C)Nc2ncnn2C1c1cccnc1 (centres undefined) | 7.48% (inactive) | – |
| COc1ccc(-c2noc(CCCC(=O)NC3CCCC3)n2)cc1OC | -19% (inactive) | – |
| COc1ccc(CNC(=O)CCN2C(=O)c3ccccc3C2=O)cc1 | -4.91% (inactive) | – |
| N#Cc1ccc(Oc2cc(C(F)(F)F)nc(-c3ccccn3)n2)cc1 | 22.8% (inactive) | – |
| CCCn1nnnc1NCc1ccc(OC)cc1 | 54.3% (inactive) | – |
| CCCNC(=O)CSc1nc(Cc2ccccc2)nc2ccccc12 | -19.7% (inactive) | – |
| O=C(NCCS(=O)(=O)N1CCN(c2ccccc2)CC1)c1ccco1 | 4.48% (inactive) | – |
| COC(=O)c1ccc([C@@H](O)[C@H](C)C(=O)CC(=O)OC(C)(C)C)cc1 | -15% (inactive) | – |
| Cc1cc(C)c(-c2csc(NC(=O)CCCc3nc4ccccc4c(=O)[nH]3)n2)c(C)c1 | – | 0.131 µM (active) |
| CC(C)(C)Nc1nc(-c2ccccn2)nc2ccccc12 | – | 2.94 µM (active) |
| C[C@@H]1CC[C@@]2(OC1)O[C@H]1C[C@H]3[C@@H]4CC=C5C[C@@H](O)[C@H](O)C[C@]5(C)C4CC[C@]3(C)[C@H]1[C@@H]2C (some centres undefined) | 29.2% (inactive) | – |

| SMILES | activity change, negative = inhibition | Potency |
| --- | --- | --- |
| Cc1cc(C)nc(N/N=C/c2c(CO)cnc(C)c2O)n1 | – | 10.4 µM (active) |
| CC(=O)c1c(C)[nH]c(C(=O)OCC(=O)Nc2c(C)n(C)n(-c3ccccc3)c2=O)c1C | 2.3% (inactive) | – |
| Cc1[nH]c2ccccc2c1CCN(Cc1cccs1)C(=S)NC(C)(C)C | -11.3% (inactive) | – |
| CC1CCCC(NC(=O)c2cc(S(=O)(=O)N3CCCCC3)ccc2Cl)C1C (centres undefined) | – | 13.1 µM (active) |
| CC(C)C[C@H](NC(=O)N1CC(=O)Nc2ccccc21)C(=O)N[C@H](Cc1ccccc1)C(=O)O | -23.2% (inactive) | – |
| Cc1nn(Cc2ccccc2)c(C)c1NS(=O)(=O)c1ccccc1 | 8.53% (inactive) | – |
| CCOc1ccc(N(C(=O)c2snc(C(N)=O)c2N)C(C(=O)NCC2CCCO2)c2c[nH]c3ccccc23)cc1 (centres undefined) | – | 5.22 µM (active) |
| Cc1ccc(C(=O)CNc2ccc(F)cc2)cc1 | -7.87% (inactive) | – |
| CCOc1ccccc1OCCCNCc1ccccc1 | -4.88% (inactive) | – |
| CCOC(=O)C1=C(CNC2CCCCC2)NC(=O)NC1c1cc(C)ccc1C (centres undefined) | – | 10.4 µM (active) |
| Cc1ccccc1NC(=O)c1ccccc1NS(=O)(=O)c1cccc2cccnc12 | – | inactive |
| Cc1ccc(NC(=O)NC2CCCCC2)cc1S(=O)(=O)N1CCOCC1 | -7.23% (inactive) | – |
| CCN1CCN(c2nc(Nc3cccc(F)c3)nc(N)c2[N+](=O)[O-])CC1 | – | 13.1 µM (active) |
| O=C(Nc1ccccc1Cl)NC1(C(=O)N2CCOCC2)CCCCC1 | -1.75% (inactive) | – |
| CC(C)(C)NC(=O)NC(=O)COC(=O)Cc1ccc(Cl)cc1Cl | 15% (inactive) | – |
| CC1(C)CC(N2CCN(C(c3ccccc3)c3ccccc3)CC2)=CC(=[N+]2CCCCC2)C1 | – | 0.415 µM (active) |
| FC(F)(F)Oc1ccc(NC(=S)NCc2ccccc2)cc1 | 16.6% (inactive) | – |
| CC(=O)N1CCSc2ccc(S(=O)(=O)N3CCC(C)CC3)cc21 | 1.61% (inactive) | – |
| CCCCN(C(=O)c1ccc(C)o1)c1c(N)n(CCCC)c(=O)[nH]c1=O | 29.6% (inactive) | – |
| CCCCn1c(CCCNC(=O)CC)nc2ccccc21 | 20.9% (inactive) | – |
| CC(C)Nc1ccc(-n2nc3ccccc3[n+]2[O-])cc1 | 115% (inactive) | – |
| O=C(OCC(=O)N1CCCC1=O)c1cc(S(=O)(=O)N2CCOCC2)ccc1Cl | 5.49% (inactive) | – |
| Cc1nc2nc(C)c(NS(=O)(=O)c3ccc(C(C)(C)C)cc3)c(=O)n2[nH]1 | 17.4% (inactive) | – |
| Nn1c(SCC(=O)Nc2nccs2)nnc1-c1ccco1 | 24.4% (inactive) | – |

| SMILES | activity change, negative = inhibition | Potency |
| --- | --- | --- |
| COc1cccc(NC(=O)C/C(C)=N/NC(=O)C2CCCCC2)c1 | 7.61% (inactive) | – |
| Cc1sc2ncn(CC(=O)NCCN(C)C)c(=O)c2c1S(=O)(=O)N1CCC(C)CC1 | 4.82% (inactive) | – |
| COc1cccc(C(=O)Nc2nnc(S(=O)(=O)N(C)c3ccccc3)s2)c1 | 3.99% (inactive) | – |
| CCOC(=O)N1CCC(NC(=O)CCc2ccccc2)CC1 | -17.2% (inactive) | – |
| COc1ccc(N2CCN(C(c3cc4ccc(C)cc4[nH]c3=O)c3nnnn3C3CCCC3)CC2)cc1 (centres undefined) | – | 1.85 µM (active) |
| CC(C)[C@H](NC(=O)N1CCn2c1nc1ccccc12)C(=O)NC1CC1 | -2.75% (inactive) | – |
| CCCCn1c(N)c(N(CCOC)C(=O)c2sc3ccccc3c2Cl)c(=O)[nH]c1=O | 4.94% (inactive) | – |
| COc1cccc(CN(C)CC(=O)Nc2sc3c(c2C#N)CCC3)c1 | -7.19% (inactive) | – |
| CCOCCCNC(=S)Nc1ccc2nc(N3CCN(CC)CC3)cc(C)c2c1 | -7.67% (inactive) | – |
| O=C(NCC1CCCO1)c1ccc(S(=O)(=O)Nc2ccc(F)cc2)cc1 (centres undefined) | 6.48% (inactive) | – |
| Cc1c(C(=O)NC(C)C2CC3CCC2C3)cccc1[N+](=O)[O-] (centres undefined) | 15.2% (inactive) | – |
| COc1ccc(CCNC(=O)Cn2c(=O)n(CC3CCCO3)c(=O)c3ccccc32)cc1OC (centres undefined) | -10.1% (inactive) | – |
| COc1ccc(C/C(N)=N/OC(=O)c2ccco2)cc1OC | 6.03% (inactive) | – |
| Cn1c(CCNS(=O)(=O)c2ccc(F)cc2)nnc1SCc1cccnc1 | -12.3% (inactive) | – |
| CCN(CC)S(=O)(=O)c1ccc(-c2cn3ccc(C)cc3n2)cc1 | 171% (inactive) | – |
| CN1c2ccccc2-c2nc3ccccc3n2C1c1ccco1 (centres undefined) | – | 11.7 µM (active) |
| Cc1c(S(=O)(=O)NC(C)c2ccccc2)c(=O)n(C)c(=O)n1C (centres undefined) | -4.57% (inactive) | – |
| CC1(C)O[C@H]2CC(=O)OCC23[C@H]2CC[C@@]4(C)[C@H](c5ccoc5)OC(=O)[C@H]5O[C@]54[C@]2(C)C(=O)C[C@@H]13 (some centres undefined) | -1.57% (inactive) | – |
| COc1ccc(CCNC(=O)CN(c2ccccc2)S(C)(=O)=O)cc1OC | -2.55% (inactive) | – |
| CC1CN(C(=O)COC(=O)c2cccc(NS(=O)(=O)c3ccccc3)c2)CC(C)O1 (centres undefined) | 15% (inactive) | – |
| COc1cc(C(=O)OCC(=O)NC(C)CCc2ccccc2)cc(OC)c1OC (centres undefined) | -10.2% (inactive) | – |
| Cc1ccc2c(C)c(C(=O)N(C)Cc3ccncn3)oc2c1C | -0.404% (inactive) | – |
| CC(Oc1cccc(Cl)c1)C(=O)NC1CC(C)(C)NC(C)(C)C1 (centres undefined) | 4.79% (inactive) | – |
| Cn1c(=O)c2c(ncn2CC(COCc2ccccc2Cl)OCc2ccccc2Cl)n(C)c1=O (centres undefined) | – | 8.28 µM (active) |

| SMILES | activity change, negative = inhibition | Potency |
| --- | --- | --- |
| O=C(Nc1cccc(NC(=O)c2cccc(F)c2)c1)c1ccccc1 | 0% [at 0.00184 µM] (inactive) | – |
| O=C(NCC1CCCO1)c1cc(-c2ccccc2)nc2ccccc12 (centres undefined) | -16.3% (inactive) | – |
| Brc1ccccc1/C=N/Nc1nc2ccccc2o1 | 122% (inactive) | – |
| CC(OC(=O)Cc1ccc(F)cc1)C(=O)N1CCc2ccccc21 (centres undefined) | -0.0345% (inactive) | – |
| CCN(CC)CCCNC(=O)c1c(O)c2cc(F)cc3c2n(c1=O)C(C)CC3 (centres undefined) | 0% (inactive) | – |
| Cc1cc(C)cc(NC(=S)NC2CC3CCCC(C2)N3Cc2cccs2)c1 (centres undefined) | – | 9.28 µM (active) |
| Cc1nn(C)c(C)c1NS(=O)(=O)c1ccc(OC(F)(F)F)cc1 | 9.37% (inactive) | – |
| CC(CN1CCOCC1)OC(=O)c1ccc(Cl)cc1Cl (centres undefined) | 2.65% (inactive) | – |
| Cc1cccc([C@@H]2[C@@H]3C(=O)N(Cc4ccccc4)C(=O)[C@@H]3[C@]3(Cc4ccc(Cl)cc4)C(=O)N(c4cccc(Cl)c4)C(=O)N23)c1 | – | 4.15 µM (active) |
| COc1ccc([C@@H]2[C@@H]3C(=O)N(C(C)(C)C)C(=O)[C@@H]3[C@]3(Cc4ccccc4)C(=O)N(c4cccc(Br)c4)C(=O)N23)cc1 | – | 2.62 µM (active) |
| Cc1ccc(-c2nc(-c3ccncc3)no2)c(C)c1 | 18% (inactive) | – |
| COc1ccc(C(CNC(=O)c2cc3c(s2)CCCC3)N2CCOCC2)cc1 (centres undefined) | -14.1% (inactive) | – |
| O=C(NCc1ccccc1)C1C(=O)N(Cc2ccccc2)C(=O)C1C1(O)CCCC1 (centres undefined) | -29.1% (inactive) | – |
| Cc1cc(-c2nnc(SCC(=O)Nc3ccc(F)cc3)n2N)n[nH]1 | -18.5% (inactive) | – |
| CCOc1ccc(N(CC(=O)NCc2ccc(OC)cc2)S(=O)(=O)c2c(C)noc2C)cc1 | -15.5% (inactive) | – |
| O=C(COC(=O)c1cnccn1)Nc1ccc(Cl)cc1C(F)(F)F | 13.7% (inactive) | – |
| O=C(CSCc1ccccc1)N1CCc2ccccc21 | 169% (inactive) | – |
| CCC/C(=N\O)c1c[nH]c2ccccc12 | 40% (inactive) | – |
| CCOC(=O)CC1C(=O)NCCN1c1nc2c(C)cccn2c(=O)c1/C=C1\SC(=S)N(C(C)CC)C1=O (centres undefined) | – | 8.28 µM (active) |
| COc1ccc(CCc2nc(-c3cccs3)no2)cc1 | 66% (inactive) | – |
| CCOc1ccc(CN2CCN(Cc3ccc4cc(F)ccc4n3)CC2CCO)cc1 (centres undefined) | 7.78% (inactive) | – |
| CC(C)(C)c1cc[n+](-c2[nH]c(=O)sc2/C=N/N=C(\[O-])c2ccccc2)cc1 | -0.526% (inactive) | – |
